# PubChem BioAssay (NCATS)
# Inconclusive results are not listed. A call without a number means that no potency is given here. Unmarked numbers belong to inactive results. Active and inactive are the calls of the source. Calls come from the whole dose curve; as a rule, active = well fitted inhibition curve with a large enough effect; inconclusive = small, poorly fitted or top-dose-only effect; inactive = flat fitted curve, though single readings scatter.
# Target: Calcium and integrin-binding protein 1 (Homo sapiens) (UniProt Q99828)
# Sequence (Q99828 whole entry, looked up): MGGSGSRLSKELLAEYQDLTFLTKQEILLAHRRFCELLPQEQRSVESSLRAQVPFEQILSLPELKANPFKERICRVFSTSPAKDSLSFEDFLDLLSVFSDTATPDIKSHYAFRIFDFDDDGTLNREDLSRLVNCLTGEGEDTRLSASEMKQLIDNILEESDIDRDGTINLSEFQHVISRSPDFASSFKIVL
# Assay: Primary qHTS for Identification of Calcium Integrin Binding Protein 1 (CIB1) Competitor (AID 1508620);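 note: GST tagged CIB1 binding a fluorescein labelled alphaIIb integrin peptide tracer; top concentration of the series differs between compounds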
# Settings: CIB1-GST / FITC-alphaIIb peptide fluorescence polarization; series mostly up to 57.7 µM
# Source text: Assay Provider: Ulhas P. Naik, PhD Sidney Kimmel Medical College Thomas Jefferson University, Philadelphia, PA Primary function of platelets is to maintain hemostasis. At the site of vascular injury, platelets adhere to adhesive proteins such as collagen and von Willebrand factor. Adherent platelets are activated and generate soluble platelet agonists such as thrombin, ADP and thromboxane A2. Following exposure of circulating platelets to these agonists, results in platelet shape change, granule secretion and activation of platelet integrin alphaIIb-beta3. Ligand binding to activated integrin alphaIIb-beta3 triggers outside-in signaling, leading to platelet aggregation, stabilization of platelet plug, and clot retraction. Upon atherosclerotic plaque rupture also causes platelet plug formation, which underlies a number of cardiovascular diseases such as myocardial infraction and stroke. A number of anti-platelet drugs such as aspirin, clopidogrel, prasugrel, vorapaxar, and eptifibatide are currently available to prevent the thrombotic complications. However, these anti-platelet agents have several limitations including inherent variability in individual responses, developing resistance, and serious bleeding side effects. For these reasons they are not suitable for long-term protection. Based on the experiences with current anti-platelet drugs, it appears that the most useful therapeutic approach is to intersect the secondary responses such as integrin outside-in signaling or recruitment of platelets by TxA2 and secreted ADP. Compounds, which can largely preserve the primary hemostatic function of platelets but inhibit secondary response will be most desired therapeutic agents for treatment of cardiovascular disease. CIB1 is a calcium integrin binding protein, which specifically interact with the alphaIIb subunit of integrin alphaIIb-beta3. Binding of CIB1 to alphaIIb regulates the outside-in signaling in platelets, which is needed for thrombus stabilization and thrombus growth. […] Therefore, we propose that discovery of a small molecule that can prevent the association of CIB1 and alphaIIb-beta3 will be a potential anti-platelet agent that can block the thrombus formation without undue effect on hemostasis. Reference: [1] Naik MU, Nigam A, Manrai P, et al. CIB1 deficiency results in impaired thrombosis: the potential role of CIB1 in outside-in signaling through integrin alpha IIb beta 3. J Thromb Haemost.
# PROTOCOL TABLES SEQUENCE No. (1, 2, 3, etc.); […] (e.g., Cells, Incubation, Reagent, etc.); VALUE and DESCRIPTION. 1; Reagent; 3 uL; Protein or buffer (4/3x) 2; Compound; 46 nL; Control inhibitor / compound library 3; Time; 15 min; Room temperature incubation 4; Reagent; 1 uL; Fluorescent labeled peptide (4x) 5; Time; 1000 rpm; Centrifuge 6; Time; 15 min; Room temperature incubation 7; Detection; Ex 480/ Em 540; ViewLux Fluorescence Read NOTES (numbers refer to sequence above) 1; Protein Mixture: C1B1-GST (final concentrations of 1 uM). […] 3; Room temperature incubation. 4; Fluorescent Labeled Peptide: FITC-aIIb (final concentration of 100 nM). Sequence of alphaIIb peptide: Acetyl-[…]-FITC (purity is 95.83%). 5; Centrifuge 1000 rpm (164 g) for 15 seconds. 6; Room temperature incubation. 7; ViewLux Fluorescent Polization Read: excitation = 480(20) / emission = 540(25) S and P; FITC Dichroic mirror.
Compound,Potency,"activity change, negative = inhibition"
O=C(CCCCC1CCCCC1)N1CCC(c2cnc[nH]2)CC1,inactive,–
COc1cc(-c2ccc(O)cc2)c(OC)c(O)c1C1=CC(=O)OC1CC(=O)O (stereo not given),inactive,–
c1cc(-c2cc(C3CCNCC3)[nH]n2)ccn1,inactive,–
CC1=CC(=O)C2C(C)(C)CCC[C@]2(C)[C@H]1CC[C@H](C)CC(=O)O (stereo not given in full),inactive,–
C/C1=C\CC(C)(C)/C=C/C/C(C(=O)O)=C/CC1,inactive,–
CCOC(=O)COc1ccc2c(c1)C[C@@H](NC[C@H](O)c1cccc(Cl)c1)CC2,inactive,–
O=C1C[C@@]2(C(=O)N1)C(=O)N(Cc1ccc(Br)cc1F)C(=O)c1cccn12,inactive,–
CC(C)c1ccc2c(c1)[C@H](O)CC1[C@@](C)(C(=O)O)CCC[C@]21C (stereo not given in full),inactive,–
C/C(=C\CC/C(C)=C/CC[C@]1(C)CCc2cc(O)cc(C)c2O1)CC/C=C(\C)C(=O)O,inactive,–
CC(=O)OC12CC(C)C(O)C1/C=C(/COC1OC(CO)C(O)C(O)C1O)CCC1C(/C=C(\C)C2=O)C1(C)C (stereo not given),inactive,–
COc1cc(O)cc2c1C(=O)OC(C)C2 (stereo not given),inactive,–
COc1ccc(CC(=O)NCc2ccccc2-c2ccccc2C(=O)NCCc2cccnc2)cc1,inactive,–
C=CC1(C)C=C2CC[C@H]3[C@@](C)(C(=O)O)CCC[C@]3(C)C2CC1 (stereo not given in full),inactive,–
CC(=O)/C=C/C1(O)C(C)=CC(=O)CC1(C)C (stereo not given),inactive,–
COc1ccc(/C=C/C(=O)O[C@@H]2[C@@H](OC(C)=O)[C@@H](OC(C)=O)[C@H](O[C@H]3[C@@H]4C=CO[C@@H](O[C@@H]5O[C@H](CO)[C@@H](O)[C@H](O)[C@H]5O)[C@@H]4[C@@]4(CO)O[C@@H]34)O[C@H]2C)cc1,inactive,–
C=C1CC[C@@]2(OC1)O[C@H]1CC3[C@@H]4CC=C5C[C@H](O[C@H]6OC[C@@H](O)C(O)[C@@H]6O[C@@H]6O[C@@H](C)[C@H](O)[C@@H](O[C@@H]7O[C@H](CO)[C@@H](O)[C@H](O)[C@H]7O)[C@H]6O)C[C@@H](O)[C@]5(C)C4CC[C@]3(C)[C@H]1[C@@H]2C (stereo not given in full),inactive,–
CC1(C(=O)O)CCCC2(C)C3CCC4CC3(CCC12)CC4C(=O)O (stereo not given),inactive,–
CC(C)=CCC/C(C)=C/CO[C@@H]1O[C@H](CO[C@@H]2O[C@@H](CO)[C@H](O)[C@H]2O)[C@@H](O)[C@H](O)[C@H]1O,inactive,–
O=C(NC1CCN(CC(F)(F)F)CC1)c1ccc(-c2cccc(F)c2)nc1,inactive,–
CC1=C2C[C@H]3OC(=O)[C@H](O)[C@@]4(O)[C@@H](C)[C@@H](O)[C@H](O)C([C@@]2(C)[C@H](O)[C@@H](O)C1)[C@@]34C (stereo not given in full),inactive,–

Compound,Potency,"activity change, negative = inhibition"
C=C(C)[C@@H]1CC[C@]2(C(=O)O)CC[C@]3(C)C(CCC4[C@]5(C)C(CC[C@]43C)C(C)(C)[C@@H](O)[C@@H]5C(=O)O)C12 (stereo not given in full),inactive,–
CC1CC(=O)C2C(O)(C1)CC(O)C13OC1c1c(O)cccc1C(=O)C23O (stereo not given),inactive,–
C=C(C)[C@@H]1CC[C@]2(CO)CC[C@]3(C)[C@H](CC[C@@H]4[C@@]5(C)CC[C@H](O)C(C)(C)[C@@H]5CC[C@]43C)[C@@H]12,inactive,–
Fc1ccc(-c2c3cccc(C(F)(F)F)c3nn2Cc2ccc(F)cc2Cl)cc1,inactive,–
CC1C(O)C(O)C2C(C(=O)OCCc3ccc(O)cc3)=COC(O[C@@H]3O[C@H](CO)[C@@H](O)[C@H](O)[C@H]3O)C12 (stereo not given in full),inactive,–
CCC/C=C1\OC(=O)C2=C1CCC(O)C2O (stereo not given),inactive,–
C=C(C)[C@@H]1CC[C@]2(C(=O)O)CC[C@]3(C)[C@H](CCC4[C@@]5(C)CCC(=O)C(C)(C)C5C(O)C[C@]43C)C12 (stereo not given in full),inactive,–
C[C@@H]1O[C@@H](OC2C(CO)OC(OCC3OC(OC(=O)[C@]45CCC(C)(C)CC4C4=CCC6[C@@]7(C)CC[C@@H](O)[C@](C)(C(=O)O)C7CC[C@@]6(C)[C@]4(C)CC5)C(O)C(O)C3O)C(O)C2O)[C@H](O)[C@H](O)[C@H]1O (stereo not given in full),inactive,–
CC1(C)O[C@H]2CC(=O)OC[C@@]23C1=C(O)C(=O)[C@]1(C)C3CC[C@@]2(C)[C@H](c3ccoc3)OC(=O)[C@H]3O[C@]321 (stereo not given in full),inactive,–
CC(C)(Oc1ccc(-c2nc3cc(Cl)ccc3s2)cc1)C(=O)O,inactive,–
C/C=C(/C)C(=O)OC1CC(C)(C)CC2C3=CCC4C5(C)CCC(OC6OC(C)C(OC7OC(C(=O)O)C(O)C(OC8OC(CO)C(O)C(O)C8OC8OC(CO)C(O)C(O)C8O)C7O)C(O)C6O)C(C)(C)C5CCC4(C)C3(C)C(OC(=O)/C=C/C=C/C=C/CCC)C(OC(C)=O)C12CO (stereo not given),–,0.802% [at 12.4 µM]
CCC(C)C(C(=O)O)N1Cc2c(OCC=C(C)C)c(C)c(OC)c(C(=O)O)c2C1=O (stereo not given),inactive,–
CC(C)(O)C1CC=C(C(=O)OC[C@H]2O[C@@H](OC(=O)C3=CCC(C(C)(C)O)CC3)[C@H](O)[C@@H](O)[C@@H]2O)CC1 (stereo not given in full),inactive,–
CC(=O)[C@@H]1C[C@H](C(C)(C)O[C@@H]2O[C@H](CO)[C@@H](O)[C@H](O)[C@H]2O)CC[C@@]2(CO)OC(=O)C[C@@H]12,inactive,–
C=C(CCO)C(=O)OCC1OCC(OC(=O)C(=C)CCO[C@@H]2O[C@H](CO)[C@@H](O)[C@H](O)[C@H]2O)C(O)C1O (stereo not given in full),inactive,–
CC(C)=CCC[C@](C)(O[C@@H]1O[C@H](CO)[C@@H](O)[C@H](O)[C@H]1O)[C@H]1CC[C@]2(C)[C@@H]1[C@H](O)CC1[C@@]3(C)CC[C@H](O)C(C)(C)C3[C@@H](O[C@@H]3O[C@H](CO)[C@@H](O)[C@H](O)[C@H]3O[C@@H]3O[C@@H](C)[C@H](O)[C@@H](O)[C@H]3O)C[C@]12C (stereo not given in full),inactive,–
CC1(C)CCC2(C(=O)O)C(O)CC3(C)C(=CCC4C5(C)CCC(OC6OC(CO)C(O)C(O)C6OC6OC(CO)C(O)C(O)C6OC6OCC(O)(CO)C6O)C(C)(C)C5CCC43C)C2C1 (stereo not given),inactive,–
O=C(N[C@H](Cc1ccccc1)C(=O)O)c1sc2cc(F)ccc2c1Cl,inactive,–
CC1(C)COC(=O)[C@@H]1O[C@@H]1O[C@H](CO)[C@@H](O)[C@H](O)[C@H]1O,inactive,–
CC(=O)OCC1=C[C@@H]2OC(=O)C3=CO[C@@H](O[C@@H]4O[C@H](CO)[C@@H](O)[C@H](O)[C@H]4O)[C@H]1[C@@H]32,inactive,–
